Holding throughout (assay): PBM; 200 nM protein, PBS
Holding throughout (details): dsDNA, one strand shown

For assay [1], the target named is CRX (Homo sapiens, UniProt O43186 26-111).
The next assay addresses T1, VENTX (Homo sapiens, UniProt O95231 78-163, R121Q).
T1 sequence: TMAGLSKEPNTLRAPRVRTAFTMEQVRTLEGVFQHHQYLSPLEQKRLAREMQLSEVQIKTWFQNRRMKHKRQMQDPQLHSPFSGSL

Assay [2] deals with HOXB6 (Homo sapiens, UniProt P17509 132-218, K202E).
Assay [3] deals with CRX (Homo sapiens, UniProt O43186 26-111, E42D).
Assay [4] has as its target MSX2 (Homo sapiens, UniProt P35548 130-214).
For assay [5], the target named is MSX2 (Homo sapiens, UniProt P35548 130-214, F161Y).
Assay [6] deals with CRX (Homo sapiens, UniProt O43186 26-111, R41L).
The target of assay [7] is HOXB6 (Homo sapiens, UniProt P17509 132-218).
Assay [8] addresses T2, SIX6 (Homo sapiens, UniProt O95475 114-200, L167I).
T2 sequence: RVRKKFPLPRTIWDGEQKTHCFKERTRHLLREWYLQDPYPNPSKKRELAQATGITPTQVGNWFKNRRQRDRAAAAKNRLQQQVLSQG

In assay [9] the target is T3, SIX6 (Homo sapiens, UniProt O95475 114-200, L143V).
T3 sequence: T2 sequence with L30V, I54L

Assay [10] has as its target ALX4 (Homo sapiens, UniProt Q9H161 200-286).
For assay [11], the target named is T4, PAX4 (Homo sapiens, UniProt O43316 9-242, R200K).
T4 sequence: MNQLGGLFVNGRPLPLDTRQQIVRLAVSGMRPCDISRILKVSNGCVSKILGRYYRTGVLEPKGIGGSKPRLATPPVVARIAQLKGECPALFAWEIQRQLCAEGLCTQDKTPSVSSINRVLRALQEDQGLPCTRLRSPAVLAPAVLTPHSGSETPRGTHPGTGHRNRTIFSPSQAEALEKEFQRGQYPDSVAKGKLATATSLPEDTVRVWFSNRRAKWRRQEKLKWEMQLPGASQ

Assay [12] deals with T5, SIX6 (Homo sapiens, UniProt O95475 114-200, H141N).
T5 sequence: T2 sequence with H28N, I54L

Assay [13] deals with T6, SIX6 (Homo sapiens, UniProt O95475 114-200, T165P).
T6 sequence: T2 sequence with T52P, I54L

Assay [14] deals with T7, PAX4 (Homo sapiens, UniProt O43316 9-242).
T7 sequence: T4 sequence with K192R

In assay [15] the target is T8, SIX6 (Homo sapiens, UniProt O95475 114-200, L167M).
T8 sequence: T2 sequence with I54M

Assay [16] concerns the target T9, SIX6 (Homo sapiens, UniProt O95475 114-200, L143M).
T9 sequence: T2 sequence with L30M, I54L

In assay [17] the target is T10, SIX6 (Homo sapiens, UniProt O95475 114-200, L143I).
T10 sequence: T2 sequence with L30I, I54L

Assay [18] concerns the target ALX4 (Homo sapiens, UniProt Q9H161 200-286, Q225E).
Assay [19] deals with T11, SIX6 (Homo sapiens, UniProt O95475 114-200, T165G).
T11 sequence: T2 sequence with T52G, I54L

Assay [20] has as its target HOXA2 (Homo sapiens, UniProt O43364 129-215, R185T).
For assay [21], the target named is T12, SIX6 (Homo sapiens, UniProt O95475 114-200, T139Q).
T12 sequence: T2 sequence with T26Q, I54L

Assay [22] concerns the target ALX3 (Homo sapiens, UniProt O95076 139-225, N203Q).
In assay [23] the target is T13, SIX6 (Homo sapiens, UniProt O95475 114-200, T165A).
T13 sequence: T2 sequence with T52A, I54L

The target of assay [24] is T14, PAX4 (Homo sapiens, UniProt O43316 9-242, R200Q).
T14 sequence: T4 sequence with K192Q

The target of assay [25] is HOXA2 (Homo sapiens, UniProt O43364 129-215, R185K).
Assay [26] addresses T15, PAX4 (Homo sapiens, UniProt O43316 9-242, F177V).
T15 sequence: T4 sequence with F169V, K192R

For assay [27], the target named is T16, SIX6 (Homo sapiens, UniProt O95475 114-200, L167V).
T16 sequence: T2 sequence with I54V

Assay [28] deals with ALX3 (Homo sapiens, UniProt O95076 139-225).
Assay [29] has as its target T17, PAX4 (Homo sapiens, UniProt O43316 9-242, F177Y).
T17 sequence: T4 sequence with F169Y, K192R

The target in assay [30] is T18, SIX6 (Homo sapiens, UniProt O95475 114-200).
T18 sequence: T2 sequence with I54L

The target in assay [31] is ALX3 (Homo sapiens, UniProt O95076 139-225, L168Q).
Assay [32] addresses T19, SIX6 (Homo sapiens, UniProt O95475 114-200, T165I).
T19 sequence: T2 sequence with T52I, I54L

Assay [33] deals with ALX3 (Homo sapiens, UniProt O95076 139-225, L168V).
Assay [34] addresses T20, PAX4 (Homo sapiens, UniProt O43316 9-242, R227W).
T20 sequence: T4 sequence with K192R, R219W

Assay [35] has as its target HOXA2 (Homo sapiens, UniProt O43364 129-215, Y150S).
Assay [36] concerns the target ALX3 (Homo sapiens, UniProt O95076 139-225, N203S).
Assay [37] concerns the target HOXA2 (Homo sapiens, UniProt O43364 129-215).

Where a chain is given by its changes, count along the chain named.

Chain of CRX (Homo sapiens, UniProt O43186 26-111, E42D) (O43186 26-111 E42D): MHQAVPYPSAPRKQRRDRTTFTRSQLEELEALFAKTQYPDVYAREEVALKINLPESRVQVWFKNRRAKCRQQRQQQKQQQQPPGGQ
Chain of CRX (Homo sapiens, UniProt O43186 26-111) (O43186 26-111): as the sequence (O43186 26-111 E42D) above, with D17E counted along it
Chain of CRX (Homo sapiens, UniProt O43186 26-111, R41L) (O43186 26-111 R41L): as the sequence (O43186 26-111 E42D) above, with R16L, D17E counted along it
Chain of MSX2 (Homo sapiens, UniProt P35548 130-214) (P35548 130-214): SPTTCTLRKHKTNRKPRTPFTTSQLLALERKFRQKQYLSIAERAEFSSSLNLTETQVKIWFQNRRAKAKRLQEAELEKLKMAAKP
Chain of MSX2 (Homo sapiens, UniProt P35548 130-214, F161Y) (P35548 130-214 F161Y): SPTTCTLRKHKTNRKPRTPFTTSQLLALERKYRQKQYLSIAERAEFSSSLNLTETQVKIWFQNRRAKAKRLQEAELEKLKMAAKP
Chain of HOXA2 (Homo sapiens, UniProt O43364 129-215, R185T) (O43364 129-215 R185T): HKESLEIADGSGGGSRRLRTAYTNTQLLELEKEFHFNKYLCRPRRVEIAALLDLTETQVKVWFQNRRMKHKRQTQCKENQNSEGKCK
Chain of ALX3 (Homo sapiens, UniProt O95076 139-225) (O95076 139-225): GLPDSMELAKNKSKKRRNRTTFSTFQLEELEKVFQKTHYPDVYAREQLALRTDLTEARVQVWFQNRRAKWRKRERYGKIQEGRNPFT
Chain of HOXA2 (Homo sapiens, UniProt O43364 129-215) (O43364 129-215): as the sequence (O43364 129-215 R185T) above, with T57R counted along it
Chain of ALX3 (Homo sapiens, UniProt O95076 139-225, L168V) (O95076 139-225 L168V): as the sequence (O95076 139-225) above, with L30V counted along it
Chain of ALX4 (Homo sapiens, UniProt Q9H161 200-286, Q225E) (Q9H161 200-286 Q225E): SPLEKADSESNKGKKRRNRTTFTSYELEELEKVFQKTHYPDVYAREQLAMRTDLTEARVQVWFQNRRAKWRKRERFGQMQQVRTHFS
Chain of HOXA2 (Homo sapiens, UniProt O43364 129-215, R185K) (O43364 129-215 R185K): as the sequence (O43364 129-215 R185T) above, with T57K counted along it
Chain of ALX3 (Homo sapiens, UniProt O95076 139-225, L168Q) (O95076 139-225 L168Q): as the sequence (O95076 139-225) above, with L30Q counted along it
Chain of ALX3 (Homo sapiens, UniProt O95076 139-225, N203Q) (O95076 139-225 N203Q): as the sequence (O95076 139-225) above, with N65Q counted along it
Chain of HOXA2 (Homo sapiens, UniProt O43364 129-215, Y150S) (O43364 129-215 Y150S): as the sequence (O43364 129-215 R185T) above, with Y22S, T57R counted along it
Chain of HOXB6 (Homo sapiens, UniProt P17509 132-218, K202E) (P17509 132-218 K202E): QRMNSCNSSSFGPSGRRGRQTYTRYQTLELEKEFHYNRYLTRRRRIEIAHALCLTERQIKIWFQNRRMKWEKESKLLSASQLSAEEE
Chain of ALX3 (Homo sapiens, UniProt O95076 139-225, N203S) (O95076 139-225 N203S): as the sequence (O95076 139-225) above, with N65S counted along it
Chain of HOXB6 (Homo sapiens, UniProt P17509 132-218) (P17509 132-218): as the sequence (P17509 132-218 K202E) above, with E71K counted along it
Chain of ALX4 (Homo sapiens, UniProt Q9H161 200-286) (Q9H161 200-286): as the sequence (Q9H161 200-286 Q225E) above, with E26Q counted along it

On to CCAGATTA, for which the binding signal with CRX [1] is 13 upbm affinity estimate (log intensity, higher = more binding, comparable within an allelic series); with VENTX it was 10 upbm affinity estimate (log intensity, higher = more binding, comparable within an allelic series); with HOXB6 [2] it was 9.66 upbm affinity estimate (log intensity, higher = more binding, comparable within an allelic series); with CRX [3] it was 13 upbm affinity estimate (log intensity, higher = more binding, comparable within an allelic series); with MSX2 [4], 11.3 upbm affinity estimate (log intensity, higher = more binding, comparable within an allelic series); in the assay with MSX2 [5], 11.1 upbm affinity estimate (log intensity, higher = more binding, comparable within an allelic series). The binding signal is 12.7 upbm affinity estimate (log intensity, higher = more binding, comparable within an allelic series) with CRX [6] and 10.3 upbm affinity estimate (log intensity, higher = more binding, comparable within an allelic series) with HOXB6 [7].

GCAGCTGC: the binding signal with CRX [1] was 8.45 upbm affinity estimate (log intensity, higher = more binding, comparable within an allelic series); in the assay with SIX6 [8], 9.09 upbm affinity estimate (log intensity, higher = more binding, comparable within an allelic series); in the assay with SIX6 [9], 9.05 upbm affinity estimate (log intensity, higher = more binding, comparable within an allelic series); with ALX4 [10], 7.95 upbm affinity estimate (log intensity, higher = more binding, comparable within an allelic series); with PAX4 [11], 8.99 upbm affinity estimate (log intensity, higher = more binding, comparable within an allelic series); with SIX6 [12], 9.04 upbm affinity estimate (log intensity, higher = more binding, comparable within an allelic series). In addition, the binding signal was 9.02 upbm affinity estimate (log intensity, higher = more binding, comparable within an allelic series) with SIX6 [13]; 9.1 upbm affinity estimate (log intensity, higher = more binding, comparable within an allelic series) with PAX4 [14]; 9.06 upbm affinity estimate (log intensity, higher = more binding, comparable within an allelic series) with SIX6 [15]; 9.14 upbm affinity estimate (log intensity, higher = more binding, comparable within an allelic series) in the assay with SIX6 [16]; 9.05 upbm affinity estimate (log intensity, higher = more binding, comparable within an allelic series) with SIX6 [17]; 8.23 upbm affinity estimate (log intensity, higher = more binding, comparable within an allelic series) with ALX4 [18]. The binding signal was 9.04 upbm affinity estimate (log intensity, higher = more binding, comparable within an allelic series) with SIX6 [19]; 7.31 upbm affinity estimate (log intensity, higher = more binding, comparable within an allelic series) with HOXA2 [20]; 9.1 upbm affinity estimate (log intensity, higher = more binding, comparable within an allelic series) in the assay with SIX6 [21]; 8.55 upbm affinity estimate (log intensity, higher = more binding, comparable within an allelic series) with CRX [3]; 7.82 upbm affinity estimate (log intensity, higher = more binding, comparable within an allelic series) in the assay with ALX3 [22]; 9.05 upbm affinity estimate (log intensity, higher = more binding, comparable within an allelic series) in the assay with SIX6 [23]. Moreover, the binding signal is 9.09 upbm affinity estimate (log intensity, higher = more binding, comparable within an allelic series) in the assay with PAX4 [24]; 10.3 upbm affinity estimate (log intensity, higher = more binding, comparable within an allelic series) with HOXA2 [25]; 9.27 upbm affinity estimate (log intensity, higher = more binding, comparable within an allelic series) with PAX4 [26]; 9.06 upbm affinity estimate (log intensity, higher = more binding, comparable within an allelic series) in the assay with SIX6 [27]; 7.63 upbm affinity estimate (log intensity, higher = more binding, comparable within an allelic series) in the assay with ALX3 [28]; 9.13 upbm affinity estimate (log intensity, higher = more binding, comparable within an allelic series) with PAX4 [29]. Further, the binding signal in the assay with SIX6 [30] is 9.1 upbm affinity estimate (log intensity, higher = more binding, comparable within an allelic series); with ALX3 [31], 7.75 upbm affinity estimate (log intensity, higher = more binding, comparable within an allelic series); with SIX6 [32] it was 9.05 upbm affinity estimate (log intensity, higher = more binding, comparable within an allelic series); with ALX3 [33], 7.78 upbm affinity estimate (log intensity, higher = more binding, comparable within an allelic series); with PAX4 [34], 9.34 upbm affinity estimate (log intensity, higher = more binding, comparable within an allelic series); with HOXA2 [35], 10.3 upbm affinity estimate (log intensity, higher = more binding, comparable within an allelic series). In addition, the binding signal was 8.5 upbm affinity estimate (log intensity, higher = more binding, comparable within an allelic series) with CRX [6]; 7.82 upbm affinity estimate (log intensity, higher = more binding, comparable within an allelic series) with ALX3 [36]; 7.36 upbm affinity estimate (log intensity, higher = more binding, comparable within an allelic series) with HOXA2 [37].
